This is a sample that favours compounds with a hit; in the whole collection about 19% have one here.
IL-1B inflam inh – qHTS for Inhibitors of Inflammasome Signaling: IL-1-beta AlphaLISA Primary Screen; activity change, % at 57.5 µM; 360,000 compounds, 4.7% hits; THP-1 LPS/ATP IL-1B secretion, AlphaLISA, 16 h; active compounds read low; in the data active = activity change below about -50%; inconclusive = mostly about -30% to -49%
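Secreted IL-1B measured by AlphaLISA bead assay after 16 h compound exposure of THP-1 cells; compounds (final up to 57.5 uM) added 1 h before LPS (250 ng/mL) and ATP (1.25 mM) stimulation; lower signal means less secretion.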
DT40 TDP1 no CPT – qHTS for Inhibitors of human tyrosyl-DNA phosphodiesterase 1 (TDP1): qHTS in cells in absence of CPT. 420,000 compounds, 15% hits. DT40 Tdp1-/- hTDP1 cells, no CPT, ATP luminescence, 48 h. Potency, µM (series often up to 46.2 µM), inactives show at the highest dose activity change, negative = growth inhibition, usual class: inhibitors. AID 686978, 2013; note: potency is the fitted concentration of half-maximal effect; nearly all actives have a fitted effect of over 55% in size
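Stably hTDP1-transfected Tdp1-null chicken DT40 cells were treated with library compounds minus camptothecin and grown for at least 48 hr at 37 °C, after which cellular ATP was quantified by luminescence.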
HT1080-NT tox – qHTS for induction of synthetic lethality in tumor cells producing 2HG: qHTS for the HT-1080-NT fibrosarcoma cell line; HT-1080-NT fibrosarcoma viability, CellTiter-Glo ATP luminescence, 48 h; Potency, µM (titrated, usually from 46.1 µM), without a hit: at the highest dose activity, negative = less viability, usual class: cytotoxic; 360,000 compounds, 1.6% hits;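 note: NT is the 2HG producing partner of a matched IDH1 knockdown line; potency is the fitted concentration of half-maximal effect; 0% = DMSO-treated cells and -100% = media-only wells without cells; nearly all actives have a fitted effect of over 55% in size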
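Viability of the 2HG-overproducing fibrosarcoma line after 48 hours of compound exposure at 37 degrees C was determined by luminescence with CellTiter-Glo, and concentration-effect curves were then fitted and categorized.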
DT40 TDP1 CPT – qHTS for Inhibitors of human tyrosyl-DNA phosphodiesterase 1 (TDP1): qHTS in cells in presence of CPT; chicken DT40 Tdp1-/-;hTDP1 cells + 20 nM CPT, ATP luminescence, 48 h; AID 686979, 2013; 420,000 compounds, 12% hits; Potency, µM (doses to about 46.2 µM), without a hit: at the highest dose activity change, negative = growth inhibition, actives largely listed as inhibitors; note: potency is the fitted concentration of half-maximal effect; nearly all actives have a fitted effect of over 55% in size
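Cell growth measured by CellTiter-Glo luminescence after a minimum 48 h, 37 C compound exposure with 20 nM CPT in Tdp1-knockout DT40 cells stably expressing hTDP1, seeded 400/well; qHTS titration format.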
ELG1 repair inh – qHTS screen for small molecules that inhibit ELG1-dependent DNA repair in human embryonic kidney (HEK293T) cells expressing luciferase-tagged ELG1 | AID 504467, 2011 | Potency, µM (series often up to 46.1 µM), inactives show top-dose activity change, negative = inhibition, actives largely listed as inhibitors | 330,000 compounds, 2.3% hits | HEK293T ELG1-luciferase reporter, luminescence, 16 h; DNA damage induced by 5-fluorouridine; note: potency is the fitted concentration of half-maximal effect; nearly all actives have a fitted effect of over 55% in size
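HEK293T cells expressing luciferase-tagged ELG1 (2,000/well) received 5-Fluorouridine plus compound or DMSO for 16 hr at 37 °C. Luciferase was read by ONE-Glo luminescence after 30 min at room temperature.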
HT1080 IDH1KD tx – qHTS for induction of synthetic lethality in tumor cells producing 2HG: qHTS for the HT-1080-IDH1KD cell line; HT-1080 IDH1 knockdown viability, ATP luminescence, 48 h; Potency, µM (highest dose often 46.1 µM), for the others: top-dose activity, negative = toxicity, most hits filed as cytotoxic; 360,000 compounds, 2% hits; AID 686971, 2013;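 note: potency is the fitted concentration of half-maximal effect; 0% = DMSO wells and -100% = cell-free medium wells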
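Viability of IDH1-knockdown HT-1080 fibrosarcoma cells was assessed by CellTiter-Glo after 48 h at 37 °C with titrated compound; concentration-effect curves were classified by fit quality and response size.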
Numbers without * were called inactive; ? = inconclusive; . = not tested or not shown. Unless noted, calls come from the whole dose curve; as a rule, active = well fitted curve in the direction sought with a large enough effect; inconclusive = small, poorly fitted or top-dose-only effect, or another doubt; inactive = no such curve, though single readings can be large; an effect the other way counts as inactive or inconclusive. Unless noted, % is set by controls: 0 for no effect and ±100 for the full control effect.

SMILES | IL-1B inflam inh | DT40 TDP1 no CPT | HT1080-NT tox | DT40 TDP1 CPT | ELG1 repair inh | HT1080 IDH1KD tx
CCOc1cc2c(cc1OC)C(NC(=O)c1ccco1)CC2=O (stereo not given) | 1.2 | 0.8% | 3.5% | 3.0% | ? | 2.6%
COc1ccccc1CCNC(=O)CCSc1nc(-c2ccco2)cc(C(F)(F)F)n1 | -13.1 | ? | -5.6% | 23.1µM* | ? | -26.0%
Cc1cccc(N2CCN(C(=O)c3cc(S(=O)(=O)N(C)C)ccc3N3CCCC3)CC2)c1C | -57.5* | ? | -17.0% | ? | ? | -18.1%
CN(CC(O)COc1ccccc1F)C1CCCCC1 (stereo not given) | 12.1 | -3.5% | 4.3% | -0.3% | 1.0% | 2.3%
Cc1cc(C)c(S(=O)(=O)N2CCOC2CNC(=O)C(=O)NCc2ccncc2)c(C)c1 (stereo not given) | 0.6 | 2.0% | -10.9% | -14.7% | -9.3% | -1.8%
Cc1cccc(-c2nc(SCC(=O)N3CCc4ccccc43)c3c(=O)n(C)c(=O)n(C)c3n2)c1 | . | 2.7% | . | 10.1% | . | .
Cc1ccc(C)c(CC(=O)N2CCCCC2c2cc(C(=O)Nc3ccc(F)c(Cl)c3)no2)c1 (stereo not given) | -15.8 | 23.1µM* | ? | 20.6µM* | . | -29.0%
Nc1nc(-c2ccc(Cl)cc2)nc(-c2ccc(Cl)cc2)n1 | 42.8 | -7.7% | -0.5% | -29.7% | 0.0% | 8.2%
Cc1ccc(S(=O)(=O)N2CCOCC2)cc1N/N=C(\C#N)c1nc2ccccc2[nH]1 | 2.0 | 25.9µM* | -5.1% | ? | 8.2µM* | -10.6%
Cc1cc(C(=O)COC(=O)c2ccccc2Br)c(C)n1CC1CCCO1 (stereo not given) | -16.1 | ? | 0.0% | ? | ? | -24.0%
Cc1ccc(-c2nnn(CC(=O)N(c3ccccc3)C(C(=O)NC3CCCC3)c3ccncc3)n2)o1 (stereo not given) | 13.2 | 9.5% | 4.8% | 9.5% | 27.7% | 1.5%
Cc1cccc(C)c1OCC(O)CNS(=O)(=O)c1ccccc1C(=O)N1CCCCC1 (stereo not given) | 12.4 | 20.6µM* | -5.2% | 18.4µM* | 16.4µM* | -2.1%
Cc1nnc2n(c1=O)N=C(c1ccc(Cl)cc1)CS2 | -5.0 | -3.5% | -16.8% | -1.7% | ? | -20.3%
O=c1cc(O)c2c(=O)n(Cc3ccccc3)c3ccccc3c2o1 | 26.5 | 23.1µM* | -14.6% | ? | ? | -23.9%
O=C(c1ccc(Cl)cc1)N1CCC2CC1c1cc(-c3ccccc3)ccc12 (stereo not given) | -17.9 | -22.9% | -3.0% | 16.4µM* | . | -0.6%
O=C(c1cnccn1)N1CCC2(CC1)CN(c1ncccn1)C2 | . | 1.3% | . | 1.7% | . | .
Cc1ccc(NC(=O)c2cnc(SCC(=O)NCC3CCCO3)n(C)c2=O)cc1C (stereo not given) | -98.3* | 23.1µM* | 15.2% | 20.6µM* | ? | 10.3%
CCS(=O)(=O)N1CCc2cc(C(=O)N3CCN(c4cccc(C(F)(F)F)c4)CC3)ccc21 | . | 23.1µM* | . | ? | . | .
Oc1ccc(C[C@@H]2CNCCN2CCc2cc(C(F)(F)F)cc(C(F)(F)F)c2)cc1 | -66.8* | ? | ? | 23.1µM* | 13.3% | -22.1%
CCCCCc1cc(=O)oc2c(C(CCN3CCCCC3)c3ccc4c(c3)OCO4)c(OC)cc(OC)c12 (stereo not given) | -18.3 | ? | ? | 23.1µM* | 1.8% | ?

Screening results deposited in PubChem by National Center for Advancing Translational Sciences (NCATS).
